# Test results as given in PubChem BioAssay.
# Test system: Neuregulin-1 EGF-like domain
# Test: binders of neuregulin-1 EGF-like domain, primary screen, biochemical, small-molecule microarray, 635 nm fluorescence (AID 1081);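 further: binding of the protein to compounds printed on small-molecule microarray slides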
# Conditions: small-molecule microarray binding, higher = more signal
row,Compound,composite z-score
1,COC(=O)[C@@]1(Cc2ccc(OC)cc2)[C@H]2c3cc(C(=O)N(C)C)n(Cc4cc(C)n(C)n4)c3C[C@H]2CN1C(=O)c1ccccc1,1.31
2,O=C(NCc1ccccc1)[C@]1(Cc2ccccc2)N=C(c2ccc(OCCCO)cc2)O[C@@H]1c1ccccc1,0.93
3,[N-]=[N+]=NCc1ccccc1[C@H]1OC(c2ccc(OCCCO)cc2)=N[C@@]1(Cc1ccccc1N=[N+]=[N-])C(=O)N1CCCCC1,1.04
4,COCCOC(=O)N1C(=O)[C@@]2(c3ccccc31)[C@H](c1ccc(OCCO)cc1)N1[C@H](c3ccccc3)[C@H](c3ccccc3)OC(=O)[C@H]1[C@@H]2C(=O)NC[C@H](O)c1ccccc1,1.35
5,COc1ccc(C(=O)Nc2ccc3c(c2)[C@]2(O[C@@H](CCO)[C@H]([Si](C)(C)c4ccc(OC)cc4)[C@H]2C)C(=O)N3Cc2ccccc2)cc1,0.913
6,CN(C)C(=O)[C@]1(Cc2ccccc2N=[N+]=[N-])N=C(c2ccc(OCCCO)cc2)O[C@@H]1c1ccccc1CN=[N+]=[N-],1.19
7,COCCOC(=O)N1C(=O)[C@@]2(c3cc(C#Cc4ccc(OC)cc4)ccc31)[C@H](C(=O)N1CCc3cc(OC)c(OC)cc3C1)[C@H]1C(=O)O[C@H](c3ccccc3)[C@H](c3ccccc3)N1[C@@H]2c1ccc(O)cc1,1.19
8,COc1ccc(C#Cc2ccc3c(c2)[C@]2(C(=O)N3)[C@H](C(N)=O)[C@H]3C(=O)O[C@H](c4ccccc4)[C@H](c4ccccc4)N3[C@@H]2c2ccc(O)cc2)cc1,1.38
9,COc1ccc([Si](C)(C)[C@@H]2[C@@H](CCO)O[C@]3(C(=O)N(Cc4ccccc4)c4ccc(N5C(=O)COc6ccccc65)cc43)[C@H]2C)cc1,1.05
